From PubChem BioAssay (NCI)
About 83,000 compounds went through this panel and 20% of them were active in at least one assay; those are over-represented in the sample as a whole.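 Values shown are percent growth following 48 h exposure of cells in 96-well plates to a single concentration of compound; below 10 was considered active.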 A number with no mark means an inactive call. Calls of active or inactive are those of the source.

How the values were obtained:
Assay in all cases: NCI-60 one-dose screen, 48 h (100 = growth as untreated, 0 = no growth, -100 = all killed)
Conditions in all cases: 10 µM unless noted
SR leukemia = tested on: SR leukemia
OVCAR-8 ovarian = tested on: OVCAR-8 ovarian
OVCAR-5 ovarian = tested on: OVCAR-5 ovarian
OVCAR-4 ovarian = tested on: OVCAR-4 ovarian
SK-OV-3 ovarian = tested on: SK-OV-3 ovarian
OVCAR-3 ovarian = tested on: OVCAR-3 ovarian
HS 578T breast = tested on: HS 578T breast
NCI/ADR-RES ovarian = tested on: NCI/ADR-RES ovarian
T-47D breast = tested on: T-47D breast
BT-549 breast = tested on: BT-549 breast
MDA-MB-435 melanoma = tested on: MDA-MB-435 melanoma
SW-620 colon = tested on: SW-620 colon
MCF7 breast = tested on: MCF7 breast
HCT-116 colon = tested on: HCT-116 colon
HCC-2998 colon = tested on: HCC-2998 colon
KM12 colon = tested on: KM12 colon
IGROV1 ovarian = tested on: IGROV1 ovarian
RPMI-8226 leukemia = tested on: RPMI-8226 leukemia

SMILES | growth (SR leukemia) | growth (OVCAR-8 ovarian) | growth (OVCAR-5 ovarian) | growth (OVCAR-4 ovarian) | growth (SK-OV-3 ovarian) | growth (OVCAR-3 ovarian) | growth (HS 578T breast) | growth (NCI/ADR-RES ovarian) | growth (T-47D breast) | growth (BT-549 breast) | growth (MDA-MB-435 melanoma) | growth (SW-620 colon) | growth (MCF7 breast) | growth (HCT-116 colon) | growth (HCC-2998 colon) | growth (KM12 colon) | growth (IGROV1 ovarian) | growth (RPMI-8226 leukemia) [%]
COc1ccc2c(c1)C(C)Cc1c(ncnc1-n1c(C)nc3ccccc31)N2C (configuration not stated) | 4.92% (active) | 38.8% | 78.3% | 58.6% | 31.5% | 5.47% (active) | 2.46% (active) | 5.75% (active) | 36.6% | 51.7% | -30.7% (active) | 12% | 15.4% | 36.3% | 41.3% | 28.7% | – | –
Cc1nc2ccccc2n1-c1ncnc2c1CC(C)c1ccccc1N2C (configuration not stated) | 19.7% | 85% | 101% | 92.4% | 85.9% | 94.6% | 82.5% | 67.8% | 72.1% | 92.3% | 8.87% (active) | 68% | 61.8% | 96.2% | 90% | 73.6% | – | –
COc1ccc(C(=O)COC(=O)[C@H](C[Se][Se]C[C@H](NC(=O)c2ccc(Br)cc2F)C(=O)OCC(=O)c2ccc(OC)cc2)NC(=O)c2ccc(Br)cc2F)cc1 | -17.1% (active) | -64.2% (active) | -68.2% (active) | -87.9% (active) | -91.9% (active) | – | -6.55% (active) | -60% (active) | -33.1% (active) | -89.6% (active) | 3.85% (active) | -59.7% (active) | -57.3% (active) | -69.1% (active) | -64.1% (active) | -81.6% (active) | -86.1% (active) | –
Cc1cccc2c3c(sc12)C(c1ccc(F)cc1)C(C#N)=C(N)O3 (configuration not stated) | 9.36% (active) | 18.9% | 25.9% | 60.8% | 60.7% | – | 28.7% | 12% | 66.1% | -0.876% (active) | – | 21.3% | 8.42% (active) | 7.07% (active) | 21.9% | 2.86% (active) | 20.6% | –
CCCCC[C@H](O)C/C=C1/C(=O)C=C[C@@H]1C/C=C\CCCC(=O)O | 15.8% | 33.7% | 152% | 77.8% | 118% | 22.2% | 95.6% | 54.4% | 50.4% | – | 36.9% | 51.9% | 19% | 44.5% | 76.5% | 50.9% | – | –
O=c1c2cc(F)ccc2sc2c(NCCN3CCOCC3)nc3ccccc3c12 | 28.3% | 81.4% | 89.5% | 67.5% | – | 76.8% | 63.3% | 72.5% | 84.9% | 82.3% | 61.2% | 42.4% | 76.9% | 46.9% | 59% | 26% | 74.6% | –
CCc1cccc2c1S/C(=C/c1ccc(OC)cc1)C2=O | 15.1% | 55.9% | – | 59.4% | 79.3% | – | 41.5% | 30.2% | 53.9% | 55.5% | – | 30% | 22.3% | 34.3% | 77.7% | 28.6% | 30.4% | –
CCCCOc1nc2c(C)cccc2cc1-c1cc(-c2ccc(Cl)cc2)nc(-c2ccc(Cl)cc2)c1 | 92.2% | 97.4% | – | 110% | 103% | 111% | 92.4% | 108% | 99% | 101% | 102% | 98.4% | 96.9% | 99.5% | 108% | 97.7% | 105% | –
O=C(O)c1cn(C2CC2)c2cc(N3CCN(C(=O)Nc4nc(-c5ccc(Cl)cc5)cs4)CC3)c(F)cc2c1=O | 11.2% | 7.37% (active) | 27.5% | 23.7% | -2.39% (active) | – | 35.5% | 38.1% | 5.75% (active) | 0.292% (active) | 9.36% (active) | 20.2% | 2.95% (active) | 14.8% | 30.6% | 8.97% (active) | – | –
CCOC(=O)CCN(C(=O)Nc1ccccc1)C1CCCCC1 | 129% | 128% | – | 113% | – | 118% | 107% | 106% | 104% | 118% | 106% | 102% | 98.4% | 102% | 74.8% | 108% | 93.2% | –
COc1cc(C(=O)c2cc(C)c3[nH]c4ccc(C)cc4c3c2C)cc(OC)c1OC | – | 28.7% | 41.7% | 53% | 36.9% | -16.4% (active) | 43.1% | -2.71% (active) | 39.9% | 14.5% | 17.5% | 31.4% | 11.6% | 5.32% (active) | 15.9% | – | 13.5% | 12.9
O=C1/C(=C/c2ccc(F)cc2)Sc2c(Br)cccc21 | 50.5% | 64.9% | 101% | 82.3% | – | 86.3% | 80.3% | 71.9% | 43.4% | 87% | 102% | 89.4% | 20.1% | 85.8% | 99.3% | 86% | – | –
CCOC(=O)c1[nH]c(C)c(C(=O)OCc2ccccc2C#N)c1C | 45.7% | 70.5% | – | 85.8% | 88.3% | – | 49.1% | 14.9% | 103% | 50.5% | 9.9% (active) | 41.4% | 30.5% | 40.9% | 64.3% | 42.8% | 44.6% | –
COc1cc(/C=C/c2ccccc2)cc(OC)c1 | 86.7% | 97.7% | – | 105% | 106% | 105% | 104% | 99.6% | 77.9% | 101% | 103% | 100% | 71.4% | 92.4% | 102% | 95.6% | 84.6% | –
CC1=C(C)C(=O)C(Nc2cccc(C(=O)OC(C)(C)C)c2)=C(Br)C1=O | 15.9% | 92.4% | – | 88.8% | 93.2% | 77.7% | 92.8% | 94.7% | -0.52% (active) | 92.9% | – | 91.3% | 27.1% | 62.3% | 100% | 99.9% | 86.7% | –
COc1cccc(-c2nc(-c3ccc(NC(=O)C(C)C)cc3)[nH]c2-c2ccnc(Br)c2)c1 | -14.5% (active) | 38.1% | – | 33.3% | 46.4% | 37.3% | -13.2% (active) | 46.7% | 0.829% (active) | 56.9% | – | 42.2% | 12.3% | 34% | 45.7% | 36.4% | 52.1% | –
N[C@@H](Cc1ccccc1)[C@@H](O)C(=O)NCc1ccc(F)cc1 | 95.1% | 104% | – | 103% | 120% | 117% | 104% | 110% | 113% | 105% | 101% | 103% | 94.9% | 96.1% | 113% | 102% | 107% | –
CCOC(=O)C1=C(N)Oc2c(sc3c(C)cccc23)C1c1ccc(OC)cc1 (configuration not stated) | 29.1% | 46.6% | 75.9% | 65.5% | – | 11% | 30% | 30.8% | 26% | – | – | 20.3% | 7.65% (active) | 18.4% | 74.4% | 27.4% | 27.9% | –
NC1=NC(c2cccc(Br)c2)c2sc3ccc(Cl)cc3c2N1 (configuration not stated) | 77.6% | 102% | – | 93.5% | 92.1% | 99.2% | 104% | 103% | 88.8% | 122% | 98.2% | 103% | 75.4% | 97.9% | 114% | 93.7% | 77% | –
COc1cccc2c(=O)c3c(sc12)c(NCCCN)nc1ccccc13 | -7.22% (active) | 34.8% | – | 21.8% | 64.7% | – | 60% | 46% | 82.6% | 90.4% | 33.9% | -48.7% (active) | 24.9% | -73.9% (active) | -57.3% (active) | 13% | 39.3% | –
